Source: PubChem BioAssay (National Center for Advancing Translational Sciences (NCATS))
Hits are enriched below; roughly 19% of the tested compounds scored in any of these assays.
HepG2 tox: counter-screen for TGF-b inhibitors: cytotoxicity in HepG2 cells. Potency, µM (doses to about 46.1 µM), for the others: top-dose activity change, negative = cytotoxicity, hits mostly cytotoxic. HepG2 CAGA-GFP viability, ATP luminescence, 18 h. 410,000 compounds, 0.76% hits. AID 588856; note: potency is the fitted concentration of half-maximal effect
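CellTiter-Glo luminescence gave cytotoxicity after 18 hours at 37 degrees C. The cells were HepG2 CAGA-GFP in 1% FBS DMEM, stimulated with 500 pg/mL TGF-beta after compound addition. %Activity was normalised to no-cell wells (complete cell-killing) and DMSO (no toxicity), and curves were fitted and classified.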
TDP1 inh: inhibitors of human tyrosyl-DNA phosphodiesterase TDP1; 350,000 compounds, 0.28% hits; recombinant TDP1, AlphaScreen DNA substrate cleavage; Potency, µM (titrated, usually from 130 µM), without a hit: at the highest dose activity change, negative = inhibition, actives largely listed as inhibitors; note: potency is the fitted concentration of half-maximal effect; % is set by controls: 0 for no effect and ±100 for the full control effect; nearly all actives have a fitted effect of over 40% in size
Target sequence (Q9NUW8 whole entry, looked up): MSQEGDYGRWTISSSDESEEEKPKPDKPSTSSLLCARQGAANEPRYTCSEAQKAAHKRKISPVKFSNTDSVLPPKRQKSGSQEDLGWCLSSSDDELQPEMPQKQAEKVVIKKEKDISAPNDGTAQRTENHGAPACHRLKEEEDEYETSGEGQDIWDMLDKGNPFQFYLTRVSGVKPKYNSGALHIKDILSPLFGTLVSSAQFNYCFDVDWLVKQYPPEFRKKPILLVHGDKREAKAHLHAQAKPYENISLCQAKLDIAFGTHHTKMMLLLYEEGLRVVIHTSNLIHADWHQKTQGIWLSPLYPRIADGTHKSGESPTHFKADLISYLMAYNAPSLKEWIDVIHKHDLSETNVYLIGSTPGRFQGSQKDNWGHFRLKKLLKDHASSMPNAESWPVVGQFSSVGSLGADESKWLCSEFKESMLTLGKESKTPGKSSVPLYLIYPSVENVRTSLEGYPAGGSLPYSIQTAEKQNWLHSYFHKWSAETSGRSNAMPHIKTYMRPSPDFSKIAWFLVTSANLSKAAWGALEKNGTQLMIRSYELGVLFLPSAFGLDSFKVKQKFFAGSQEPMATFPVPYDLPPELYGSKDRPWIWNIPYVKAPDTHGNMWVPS
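Recombinant E. coli-expressed Tdp1 (1 nM) preincubated with compound 15 min at RT, then 5'-biotin/3'-phosphotyrosine-FITC DNA substrate (15 nM) added for 5 min. AlphaScreen beads (10 ug/ml) added, 10 min RT; tyrosine-FITC cleavage read as signal loss.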
IL-1B inflam inh: inhibitors of inflammasome signaling (IL-1 beta secretion). THP-1 LPS/ATP IL-1B secretion, AlphaLISA, 16 h; active compounds read low. activity change, % at 57.5 µM. 360,000 compounds, 4.7% hits. AID 743279; in the data active = activity change below about -50%; inconclusive = mostly about -30% to -49%; note: % is set by controls: 0 for no effect and ±100 for the full control effect
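Secreted IL-1B measured by AlphaLISA bead assay after 16 h compound exposure of THP-1 cells; compounds (final up to 57.5 uM) added 1 h before LPS (250 ng/mL) and ATP (1.25 mM) stimulation; lower signal means less secretion.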
DT40 TDP1 CPT: DT40-hTDP1 cell growth loss with CPT; chicken DT40 Tdp1-/-;hTDP1 cells + 20 nM CPT, ATP luminescence, 48 h; 420,000 compounds, 12% hits; Potency, µM (doses to about 46.2 µM), without a hit: at the highest dose activity change, negative = growth inhibition, actives largely listed as inhibitors; AID 686979; note: potency is the fitted concentration of half-maximal effect; % is set by controls: 0 for no effect and ±100 for the full control effect; nearly all actives have a fitted effect of over 55% in size
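Chicken DT40 Tdp1-/- cells stably complemented with human TDP1 were seeded at 400 cells/well in medium containing 20 nM camptothecin, exposed to pin-transferred compounds, and grown at 37 °C for at least 48 hr. Viability was read as ATP luminescence.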
TGFb inhibitor: blocks TGF-b signaling; HepG2 CAGA-GFP TGF-b/SMAD3 reporter, GFP fluorescence, 18 h; TGF-beta stimulated, 500 pg/mL final; Potency, µM (highest dose often 46.1 µM), for inactives: at the highest dose activity, negative = inhibition, usual class: inhibitors; 410,000 compounds, 1.2% hits; AID 588855; note: potency is the fitted concentration of half-maximal effect; % is set by controls: 0 for no effect and ±100 for the full control effect; nearly all actives have a fitted effect of over 65% in size
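Read-out: total well GFP (ex488/em500-530) summed from mean per-cell fluorescence. Cells: HEPG2 CAGA-GFP, 1% FBS DMEM, 18 h at 37 degrees C with 500 pg/mL final TGF-beta. Unstimulated wells served as the full-inhibition control; stimulated DMSO wells = 0%.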
DT40 TDP1 no CPT: qHTS for Inhibitors of human tyrosyl-DNA phosphodiesterase 1 (TDP1): qHTS in cells in absence of CPT. DT40 Tdp1-/- hTDP1 cells, no CPT, ATP luminescence, 48 h. 420,000 compounds, 15% hits. AID 686978, 2013. Potency, µM (highest dose often 46.2 µM), for inactives: at the highest dose activity change, negative = growth inhibition, hits mostly inhibitors; note: potency is the fitted concentration of half-maximal effect; % is set by controls: 0 for no effect and ±100 for the full control effect; nearly all actives have a fitted effect of over 55% in size
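Growth of hTDP1-complemented DT40 Tdp1-knockout cells is measured by ATP luminescence after at least 48 hr compound exposure at 37 °C, with DMSO substituting for the 20 nM CPT used in the parallel screen.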
An asterisk follows results filed as active; u = inconclusive; x = not tested or not shown; [ ] = another dose, or the depositor's remark. Unless noted, calls come from the whole dose curve; as a rule, active = well fitted curve in the direction sought with a large enough effect; inconclusive = small, poorly fitted or top-dose-only effect, or another doubt; inactive = no such curve, though single readings can be large; an effect the other way counts as inactive or inconclusive.

SMILES | HepG2 tox | TDP1 inh | IL-1B inflam inh | DT40 TDP1 CPT | TGFb inhibitor | DT40 TDP1 no CPT
CC(C)n1nc(C(=O)Nc2nnc(SCc3c(Cl)cccc3Cl)s2)c2ccccc2c1=O | -6.6% | 7.1% | 40.5 | 10.3µM* | 2.0% | u
CCC(C)C(NC(=O)OC(C)(C)C)C(=O)NC1COC2CC(n3ccc(NC(C)=O)nc3=O)OC12 (stereo not drawn) | 4.7% | 8.5% | x | x | -6.5% | x
CCCS(=O)(=O)c1c(S(=O)(=O)CCC)c2cc(C(C)(C)C)ccn2c1C(=O)c1ccccc1 | -10.7% | x | x | 18.4µM* | -1.9% | 16.4µM*
CC1=NN(/C(=N\c2nnc(C)s2)Nc2ccc(C(C)(C)C)cc2)[C@H](c2ccc(C)cc2)S1 | -52.8% | 9.7%[56.1 µM] | u | 18.4µM* | -55.6% | u
O=C1OC=NC1=Cc1ccccc1 | 1.8% | x | -8.8 | -2.0% | 12.0% | 6.5%
Cc1ccc(S(=O)(=O)C2CS(=O)(=O)CC2O)cc1 (stereo not drawn) | -4.0% | 5.9% | -4.0 | 1.2% | u | -0.3%
Cc1cccc(/C=N/NC(=O)Cc2ccc(Cl)cc2)c1O | -48.9% | x | 98.3 | 18.4µM* | u | u
O=C1Nc2cc(C(=O)N3CCN(c4ccccn4)CC3)ccc2S/C1=C\c1ccccc1 | -1.5% | 3.9% | -16.3 | -25.8% | -23.5% | u
COc1ccc(-c2ccc3[nH]c4c(c3c2)CCN2C(=O)[C@@H]([C@H](C)O)[C@@H](N(C)C(=O)Nc3cc(Cl)cc(Cl)c3)C[C@@H]42)cc1 | -40.7% | x | u | 23.1µM* | u | 14.6µM*
CC12CNCC(C)(CN(C(c3ccccc3)c3ccccc3)C1)C2 | -58.8% | 0.0% | -80.7* | 16.4µM* | u | 13µM*
CCCn1ncc(CN2CCC(C(=O)Nc3cccc(-c4cccc(F)c4)c3)CC2)c1C | 17.8µM* | 3.0%[56.1 µM] | -75.7* | 14.6µM* | u | u
COc1ccc(OC)c(Nc2ncnc3c2cnn3-c2ccccc2)c1 | -34.2% | 4.1% | -3.4 | -26.4% | -20.4% | u
O=c1c(NCc2cccs2)nccn1-c1ccc(F)cc1 | 5.6% | 2.6% | x | -16.6% | -4.2% | u
COc1ccc(C(=O)C[n+]2cn(C(F)F)c3ccccc32)c(F)c1 | -30.6% | 9.2% | u | u | u | 20.6µM*
CC1(C)CC(=O)C/C(=N/NC(=O)COc2ccc3ccccc3c2Br)C1 | -42.6% | 4.6% | -27.5 | u | u | u
CC(C)c1c(C(=O)NCc2cccnc2)cnn1-c1nccc(-c2cccs2)n1 | x | x | x | 24.1%[9.04 µM] | x | u
NS(=O)(=O)c1cccc(C(=O)NC2CCSc3ccccc32)c1 (stereo not drawn) | -9.0% | x | -0.7 | 9.2% | u | -10.5%
CN=C(Nc1cccnc1)c1ccccc1 | -7.2% | x | -4.1 | 3.1% | 3.8% | 8.0%
O=S(=O)(c1cccc(F)c1)N1CCN(c2nc(-c3cccs3)nc3ccccc23)CC1 | 8.0% | x | x | u | -9.5% | u
COc1ccc(-n2c(SCC(=O)NCc3ccccc3)nc3c([nH]c4ccccc43)c2=O)cc1 | -32.0% | 1.1% | x | 18.4µM* | 5.5% | u
Clc1ccccc1-c1cncnc1NCCN1CCOCC1 | x | x | x | 3.26µM* | x | 3.66µM*
COc1cccc(/C=C/c2ccnc3ccccc23)c1OC | -25.6% | x | x | u | u | 11.2µM*
O=C(N/N=C/c1ccc([N+](=O)[O-])o1)C1CCCC1 | -71.7% | -11.1% | 36.3 | u | u | u
